PubChem BioAssay AID1159580 (chemical genetic matrix, 2015)
The whole screen tested about 5,500 compounds, of which about 2,000 (36%) were called active. Inconclusive results (about 18%) are left out. Cut-off read from the data, not from the text of the source: active = normalized growth mostly below about 0.91 (no sharp cut-off); inconclusive = no clear call, values can overlap the other calls; inactive = mostly above about 0.92. This is one part of the list.

Test: chemical genetic growth profiling, strain panel (AID 1159580);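 note: tested at 20 µM; growth read once vehicle control cultures reached saturation at 30 °C; 1 = growth at the plate median or of vehicle wells; lower values mean less growth of the strain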
Details: growth OD

Measured: normalized growth

COc1cc(OC)c2c(OC)c(-c3ccc4c(c3)OCO4)c(=O)oc2c1
active: S. cerevisiae deletion strains, locus YLR262C, strain YPT6 (second series), hits give low values 0.783 | S. cerevisiae deletion strains, locus YLR320W, strain mms22, hits give low values 0.867 | S. cerevisiae deletion strains, locus YMR205C, strain PFK2, hits give low values 0.866 | S. cerevisiae deletion strains, locus YNL071W, strain lat1, hits give low values 0.816 | S. cerevisiae deletion strains, locus YNL307C, strain MCK1, hits give low values 0.792 | S. cerevisiae deletion strains, locus YPL051W, strain arl3, hits give low values 0.899
inactive: S. cerevisiae deletion strains, locus YJR075W, strain HOC1, hits give low values 0.972 | S. cerevisiae deletion strains, locus YKL009W, strain mrt4, hits give low values 1 | S. cerevisiae deletion strains, locus YKL068W, hits give low values 0.984 | S. cerevisiae deletion strains, locus YKL085W, strain MDH1 (second series), hits give low values 0.99 | S. cerevisiae deletion strains, locus YKL085W, strain MDH1, hits give low values 0.99 | S. cerevisiae deletion strains, locus YKL160W, strain elf1, hits give low values 0.931 | S. cerevisiae deletion strains, locus YKL190W, strain CNB1, hits give low values 0.984 | S. cerevisiae deletion strains, locus YKR001C, strain vps1, hits give low values 0.927 | S. cerevisiae deletion strains, locus YKR026C, strain gcn3, hits give low values 0.992 | S. cerevisiae deletion strains, locus YKR091W, strain srl3, hits give low values 0.978 | S. cerevisiae deletion strains, locus YLL001W, strain dnm1, hits give low values 0.97 | S. cerevisiae deletion strains, locus YLL026W, hits give low values 0.979 | S. cerevisiae deletion strains, locus YLL041C, strain sdh2, hits give low values 0.987 | S. cerevisiae deletion strains, locus YLR027C, strain aat2, hits give low values 0.934 | S. cerevisiae deletion strains, locus YLR039C, strain RIC1, hits give low values 0.865 | S. cerevisiae deletion strains, locus YLR058C, strain SHM2, hits give low values 0.99 | S. cerevisiae deletion strains, locus YLR102C, strain apc9, hits give low values 1 | S. cerevisiae deletion strains, locus YLR113W, strain HOG1, hits give low values 0.917 | S. cerevisiae deletion strains, locus YLR221C, strain rsa3, hits give low values 0.943 | S. cerevisiae deletion strains, locus YLR258W, strain gsy2, hits give low values 0.959 | S. cerevisiae deletion strains, locus YLR262C, strain YPT6, hits give low values 0.879 | S. cerevisiae deletion strains, locus YLR268W, strain sec22, hits give low values 0.946 | S. cerevisiae deletion strains, locus YLR330W, strain CHS5, hits give low values 0.991 | S. cerevisiae deletion strains, locus YLR342W, strain FKS1 (second series), hits give low values 0.952 | S. cerevisiae deletion strains, locus YLR342W, strain FKS1, hits give low values 0.957 | S. cerevisiae deletion strains, locus YLR357W, strain rsc2, hits give low values 0.997 | S. cerevisiae deletion strains, locus YLR370C, strain arc18, hits give low values 0.981 | S. cerevisiae deletion strains, locus YLR371W, strain rom2, hits give low values 0.984 | S. cerevisiae deletion strains, locus YLR384C, strain iki3, hits give low values 0.977 | S. cerevisiae deletion strains, locus YLR418C, strain cdc73, hits give low values 0.849 | S. cerevisiae deletion strains, locus YML016C, strain PPZ1, hits give low values 0.985 | S. cerevisiae deletion strains, locus YML032C, strain rad52, hits give low values 0.995 | S. cerevisiae deletion strains, locus YML120C, strain ndi1, hits give low values 0.998 | S. cerevisiae deletion strains, locus YML124C, strain tub3, hits give low values 0.986 | S. cerevisiae deletion strains, locus YMR058W, strain fet3, hits give low values 0.962 | S. cerevisiae deletion strains, locus YMR078C, strain ctf18, hits give low values 0.991 | S. cerevisiae deletion strains, locus YMR125W, strain sto1, hits give low values 1 | S. cerevisiae deletion strains, locus YMR129W, hits give low values 0.989 | S. cerevisiae deletion strains, locus YMR223W, strain ubp8, hits give low values 0.981 | S. cerevisiae deletion strains, locus YMR231W, strain pep5, hits give low values 0.973 | S. cerevisiae deletion strains, locus YMR263W, strain SAP30, hits give low values 0.966 | S. cerevisiae deletion strains, locus YMR307W, strain GAS1, hits give low values 0.905 | S. cerevisiae deletion strains, locus YNL067W, strain RPL9B, hits give low values 0.99 | S. cerevisiae deletion strains, locus YNL128W, strain TEP1, hits give low values 1 | S. cerevisiae deletion strains, locus YNL153C, strain GIM3, hits give low values 0.988 | S. cerevisiae deletion strains, locus YNL183C, strain NPR1, hits give low values 0.888 | S. cerevisiae deletion strains, locus YNL209W, strain ssb2, hits give low values 0.987 | S. cerevisiae deletion strains, locus YNL233W, strain BNI4, hits give low values 0.965 | S. cerevisiae deletion strains, locus YNL248C, strain rpa49, hits give low values 0.978 | S. cerevisiae deletion strains, locus YNL250W, strain rad50, hits give low values 0.997 | S. cerevisiae deletion strains, locus YNL271C, strain bni1, hits give low values 0.987 | S. cerevisiae deletion strains, locus YNL298W, strain CLA4, hits give low values 0.997 | S. cerevisiae deletion strains, locus YNL322C, strain KRE1 (second series), hits give low values 0.993 | S. cerevisiae deletion strains, locus YNL322C, strain KRE1, hits give low values 0.993 | S. cerevisiae deletion strains, locus YNR049C, strain mso1, hits give low values 0.992 | S. cerevisiae deletion strains, locus YNR052C, strain pop2, hits give low values 0.991 | S. cerevisiae deletion strains, locus YOL006C, strain TOP1, hits give low values 0.89 | S. cerevisiae deletion strains, locus YOL012C, strain htz1 0.711 | S. cerevisiae deletion strains, locus YOL147C, strain pex11, hits give low values 0.985 | S. cerevisiae deletion strains, locus YOR001W, strain rrp6, hits give low values 0.991 | S. cerevisiae deletion strains, locus YOR061W, strain CKA2, hits give low values 0.989 | S. cerevisiae deletion strains, locus YOR069W, strain VPS5, hits give low values 0.988 | S. cerevisiae deletion strains, locus YOR070C, strain gyp1, hits give low values 0.977 | S. cerevisiae deletion strains, locus YOR080W, strain dia2, hits give low values 0.989 | S. cerevisiae deletion strains, locus YOR083W, strain WHI5, hits give low values 0.937 | S. cerevisiae deletion strains, locus YOR106W, strain vam3, hits give low values 0.957 | S. cerevisiae deletion strains, locus YOR136W, strain idh2, hits give low values 0.99 | S. cerevisiae deletion strains, locus YOR144C, strain elg1, hits give low values 0.982 | S. cerevisiae deletion strains, locus YOR184W, strain ser1, hits give low values 0.891 | S. cerevisiae deletion strains, locus YOR231W, strain MKK1, hits give low values 0.943 | S. cerevisiae deletion strains, locus YOR265W, strain rbl2, hits give low values 0.981 | S. cerevisiae deletion strains, locus YOR270C, strain vph1, hits give low values 0.835 | S. cerevisiae deletion strains, locus YOR290C, strain snf2, hits give low values 0.932 | S. cerevisiae deletion strains, locus YOR316C, strain cot1, hits give low values 0.983 | S. cerevisiae deletion strains, locus YPL055C, strain LGE1, hits give low values 0.949 | S. cerevisiae deletion strains, locus YPL078C, strain atp4, hits give low values 0.945 | S. cerevisiae deletion strains, locus YPL106C, strain sse1, hits give low values 0.945 | S. cerevisiae deletion strains, locus YPL240C, strain hsp82, hits give low values 0.984 | S. cerevisiae deletion strains, locus YPL241C, strain CIN2, hits give low values 0.992 | S. cerevisiae deletion strains, locus YPL256C, strain CLN2, hits give low values 0.959 | S. cerevisiae deletion strains, locus YPR119W, strain clb2, hits give low values 0.97 | S. cerevisiae deletion strains, locus YPR141C, strain kar3, hits give low values 1 | S. cerevisiae deletion strains, locus YPR163C, strain tif3, hits give low values 0.969 | S. cerevisiae deletion strains, locus YPR167C, strain met16, hits give low values 0.989 | S. cerevisiae deletion strains, strain wtn01, hits give low values 0.968 | S. cerevisiae strains, strain wild type, hits give low values 0.982
